Measured values reported in the supplement of paper PMC11732987, “Enantioselective OTUD7B fragment discovery through chemoproteomics screening and high-throughput optimisation” (Communications Chemistry, 2025).

Key:
Experiment in all cases: log2 ratio of Biotin-Ahx-Ub-VS probe labelling (fragment/DMSO); higher = less target engagement (more negative = stronger competition), active = hit call of the paper (q ≤ 0.05, log2 ratio ≤ -1)
Conditions in all cases: compound concentration: 200 uM; treatment time: 3 h
[1] = biological target: T1, USP19 (UniProt O94966)
T1 sequence (whole entry): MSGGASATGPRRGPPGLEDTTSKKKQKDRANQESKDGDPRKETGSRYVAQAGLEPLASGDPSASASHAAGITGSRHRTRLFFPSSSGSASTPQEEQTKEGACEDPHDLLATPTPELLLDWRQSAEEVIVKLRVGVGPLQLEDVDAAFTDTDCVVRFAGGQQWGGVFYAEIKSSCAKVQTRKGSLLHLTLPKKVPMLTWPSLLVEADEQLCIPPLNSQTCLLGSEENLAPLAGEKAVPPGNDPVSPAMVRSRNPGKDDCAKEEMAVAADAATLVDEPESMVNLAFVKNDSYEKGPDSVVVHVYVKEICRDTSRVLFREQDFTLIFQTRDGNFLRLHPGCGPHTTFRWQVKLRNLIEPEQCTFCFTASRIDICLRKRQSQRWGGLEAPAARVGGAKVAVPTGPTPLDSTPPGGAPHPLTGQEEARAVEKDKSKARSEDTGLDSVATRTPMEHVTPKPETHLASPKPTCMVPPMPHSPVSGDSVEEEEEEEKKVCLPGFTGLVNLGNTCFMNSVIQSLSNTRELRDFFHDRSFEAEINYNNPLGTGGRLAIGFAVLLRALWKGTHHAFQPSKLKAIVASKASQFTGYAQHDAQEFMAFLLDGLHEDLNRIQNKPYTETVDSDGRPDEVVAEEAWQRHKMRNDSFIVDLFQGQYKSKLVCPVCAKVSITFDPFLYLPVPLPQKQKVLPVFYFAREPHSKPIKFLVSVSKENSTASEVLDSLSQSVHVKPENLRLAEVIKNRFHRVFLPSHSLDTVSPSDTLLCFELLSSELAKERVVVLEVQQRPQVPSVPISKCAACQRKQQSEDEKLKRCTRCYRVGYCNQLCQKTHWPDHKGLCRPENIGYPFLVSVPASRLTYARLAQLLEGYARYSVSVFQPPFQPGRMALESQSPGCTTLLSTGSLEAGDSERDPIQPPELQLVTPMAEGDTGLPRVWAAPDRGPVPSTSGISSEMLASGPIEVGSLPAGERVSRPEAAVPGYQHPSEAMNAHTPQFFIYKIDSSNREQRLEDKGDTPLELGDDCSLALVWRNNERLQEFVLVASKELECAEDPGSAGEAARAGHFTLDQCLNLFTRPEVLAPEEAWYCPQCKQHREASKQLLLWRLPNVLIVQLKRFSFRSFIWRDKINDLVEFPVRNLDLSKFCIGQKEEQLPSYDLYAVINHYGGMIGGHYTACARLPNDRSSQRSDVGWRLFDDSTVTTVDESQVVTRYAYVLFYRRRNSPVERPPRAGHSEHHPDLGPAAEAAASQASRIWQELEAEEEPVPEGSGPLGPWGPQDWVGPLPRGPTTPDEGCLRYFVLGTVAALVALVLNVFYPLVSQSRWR
How it was run: (§1)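 HEK293T lysate, 495 µg per sample in Tris/CHAPS/IGEPAL buffer with protease inhibitors, was treated in triplicate with fragment at 200 µM or vehicle for 3 h and then with Biotin-Ahx-Ub-VS at 0.5 µM final for 1 h. Labelled DUBs were NeutrAvidin-enriched, digested with LysC and trypsin, and run by diaPASEF LC-MS/MS. Spectronaut label-free quantities were global-median-normalised, and values are average log2 fragment/vehicle ratios by unpaired t-test on proteins with ≥2 unique peptides.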

[2] = biological target: T2, USP22 (UniProt Q9UPT9)
T2 sequence (whole entry): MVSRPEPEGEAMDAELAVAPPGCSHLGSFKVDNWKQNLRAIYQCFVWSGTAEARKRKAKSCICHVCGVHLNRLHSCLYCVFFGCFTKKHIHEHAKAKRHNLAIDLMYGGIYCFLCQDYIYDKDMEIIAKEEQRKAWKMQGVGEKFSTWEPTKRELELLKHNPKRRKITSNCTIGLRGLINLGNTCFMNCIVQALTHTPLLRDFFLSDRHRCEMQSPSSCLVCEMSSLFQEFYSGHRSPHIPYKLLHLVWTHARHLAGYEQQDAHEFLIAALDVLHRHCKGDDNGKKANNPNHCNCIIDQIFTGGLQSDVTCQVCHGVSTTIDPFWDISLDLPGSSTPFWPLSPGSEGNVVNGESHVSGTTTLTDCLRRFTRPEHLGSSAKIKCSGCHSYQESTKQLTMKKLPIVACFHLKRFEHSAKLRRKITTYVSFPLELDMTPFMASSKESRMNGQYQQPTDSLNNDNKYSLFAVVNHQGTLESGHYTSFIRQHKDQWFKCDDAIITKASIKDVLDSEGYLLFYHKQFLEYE
How it was run: as §1

[3] = biological target: USP24 (UniProt Q9UPU5)
USP24, sequence (Q9UPU5 whole entry): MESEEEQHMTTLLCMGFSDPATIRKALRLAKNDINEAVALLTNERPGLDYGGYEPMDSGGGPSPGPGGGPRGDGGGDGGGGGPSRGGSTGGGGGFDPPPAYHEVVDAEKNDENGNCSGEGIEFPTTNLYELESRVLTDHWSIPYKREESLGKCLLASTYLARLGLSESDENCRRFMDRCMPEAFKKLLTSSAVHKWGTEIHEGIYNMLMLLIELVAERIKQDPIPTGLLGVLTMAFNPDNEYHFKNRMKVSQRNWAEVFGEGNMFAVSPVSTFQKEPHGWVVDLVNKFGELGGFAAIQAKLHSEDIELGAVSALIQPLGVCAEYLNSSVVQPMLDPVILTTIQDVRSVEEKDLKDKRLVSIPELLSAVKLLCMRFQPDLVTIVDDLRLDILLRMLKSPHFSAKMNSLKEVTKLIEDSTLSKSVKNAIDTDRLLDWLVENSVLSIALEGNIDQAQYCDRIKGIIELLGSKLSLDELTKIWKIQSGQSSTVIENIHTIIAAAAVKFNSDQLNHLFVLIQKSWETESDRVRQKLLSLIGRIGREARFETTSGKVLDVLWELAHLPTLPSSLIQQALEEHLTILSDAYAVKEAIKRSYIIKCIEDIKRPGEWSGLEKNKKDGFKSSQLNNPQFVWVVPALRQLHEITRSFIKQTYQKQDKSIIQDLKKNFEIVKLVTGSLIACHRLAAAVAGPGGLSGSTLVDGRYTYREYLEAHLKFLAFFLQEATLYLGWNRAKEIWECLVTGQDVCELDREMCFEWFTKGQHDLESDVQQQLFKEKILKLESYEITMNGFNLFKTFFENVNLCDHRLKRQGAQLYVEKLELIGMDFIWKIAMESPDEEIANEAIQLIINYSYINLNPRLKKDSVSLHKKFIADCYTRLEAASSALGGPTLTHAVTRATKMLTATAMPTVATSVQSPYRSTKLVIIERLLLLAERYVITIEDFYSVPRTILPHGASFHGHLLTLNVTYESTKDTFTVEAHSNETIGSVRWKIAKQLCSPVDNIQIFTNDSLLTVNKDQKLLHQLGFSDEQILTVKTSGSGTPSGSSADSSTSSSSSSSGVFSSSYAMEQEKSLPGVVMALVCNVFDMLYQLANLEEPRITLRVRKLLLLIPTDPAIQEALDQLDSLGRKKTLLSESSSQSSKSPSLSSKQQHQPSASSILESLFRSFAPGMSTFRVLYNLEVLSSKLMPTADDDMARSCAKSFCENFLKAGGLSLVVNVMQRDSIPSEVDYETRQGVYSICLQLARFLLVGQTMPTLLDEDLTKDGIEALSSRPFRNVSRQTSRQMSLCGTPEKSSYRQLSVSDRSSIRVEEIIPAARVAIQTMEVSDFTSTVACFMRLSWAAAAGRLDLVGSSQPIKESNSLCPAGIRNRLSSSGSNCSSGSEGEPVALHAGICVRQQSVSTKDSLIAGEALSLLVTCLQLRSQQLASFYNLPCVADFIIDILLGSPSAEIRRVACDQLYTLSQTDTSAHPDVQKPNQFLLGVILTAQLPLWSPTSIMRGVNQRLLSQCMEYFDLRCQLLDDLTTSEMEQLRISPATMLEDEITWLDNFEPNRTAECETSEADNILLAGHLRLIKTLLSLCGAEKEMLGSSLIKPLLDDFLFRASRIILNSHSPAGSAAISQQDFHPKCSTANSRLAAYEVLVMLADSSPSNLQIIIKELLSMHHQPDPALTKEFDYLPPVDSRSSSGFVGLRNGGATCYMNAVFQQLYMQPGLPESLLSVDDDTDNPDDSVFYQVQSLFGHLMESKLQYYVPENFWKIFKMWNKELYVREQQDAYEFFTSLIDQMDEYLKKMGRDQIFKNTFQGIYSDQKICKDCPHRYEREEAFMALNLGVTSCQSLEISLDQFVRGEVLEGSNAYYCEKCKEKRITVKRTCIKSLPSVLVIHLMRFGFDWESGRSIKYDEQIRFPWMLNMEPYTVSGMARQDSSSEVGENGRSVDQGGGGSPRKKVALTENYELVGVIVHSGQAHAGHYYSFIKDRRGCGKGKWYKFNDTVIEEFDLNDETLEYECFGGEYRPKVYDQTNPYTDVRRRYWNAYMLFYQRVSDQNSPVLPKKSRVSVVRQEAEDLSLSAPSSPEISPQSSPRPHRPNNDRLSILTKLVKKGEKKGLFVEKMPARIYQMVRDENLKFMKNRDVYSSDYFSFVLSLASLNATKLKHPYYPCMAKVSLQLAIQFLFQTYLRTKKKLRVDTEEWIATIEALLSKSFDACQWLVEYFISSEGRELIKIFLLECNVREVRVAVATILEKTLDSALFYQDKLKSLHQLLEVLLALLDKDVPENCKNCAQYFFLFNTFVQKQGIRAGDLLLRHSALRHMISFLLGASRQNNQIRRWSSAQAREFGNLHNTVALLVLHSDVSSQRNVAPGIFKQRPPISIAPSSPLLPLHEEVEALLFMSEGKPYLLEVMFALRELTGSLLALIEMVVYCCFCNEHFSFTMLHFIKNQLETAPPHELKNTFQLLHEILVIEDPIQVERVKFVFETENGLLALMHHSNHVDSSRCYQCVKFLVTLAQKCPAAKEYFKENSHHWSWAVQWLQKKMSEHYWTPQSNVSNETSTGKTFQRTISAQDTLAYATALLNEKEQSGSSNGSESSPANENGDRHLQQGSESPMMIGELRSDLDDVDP
How it was run: as §1

[4] = biological target: T3, USP25 (UniProt Q9UHP3)
T3 sequence (whole entry): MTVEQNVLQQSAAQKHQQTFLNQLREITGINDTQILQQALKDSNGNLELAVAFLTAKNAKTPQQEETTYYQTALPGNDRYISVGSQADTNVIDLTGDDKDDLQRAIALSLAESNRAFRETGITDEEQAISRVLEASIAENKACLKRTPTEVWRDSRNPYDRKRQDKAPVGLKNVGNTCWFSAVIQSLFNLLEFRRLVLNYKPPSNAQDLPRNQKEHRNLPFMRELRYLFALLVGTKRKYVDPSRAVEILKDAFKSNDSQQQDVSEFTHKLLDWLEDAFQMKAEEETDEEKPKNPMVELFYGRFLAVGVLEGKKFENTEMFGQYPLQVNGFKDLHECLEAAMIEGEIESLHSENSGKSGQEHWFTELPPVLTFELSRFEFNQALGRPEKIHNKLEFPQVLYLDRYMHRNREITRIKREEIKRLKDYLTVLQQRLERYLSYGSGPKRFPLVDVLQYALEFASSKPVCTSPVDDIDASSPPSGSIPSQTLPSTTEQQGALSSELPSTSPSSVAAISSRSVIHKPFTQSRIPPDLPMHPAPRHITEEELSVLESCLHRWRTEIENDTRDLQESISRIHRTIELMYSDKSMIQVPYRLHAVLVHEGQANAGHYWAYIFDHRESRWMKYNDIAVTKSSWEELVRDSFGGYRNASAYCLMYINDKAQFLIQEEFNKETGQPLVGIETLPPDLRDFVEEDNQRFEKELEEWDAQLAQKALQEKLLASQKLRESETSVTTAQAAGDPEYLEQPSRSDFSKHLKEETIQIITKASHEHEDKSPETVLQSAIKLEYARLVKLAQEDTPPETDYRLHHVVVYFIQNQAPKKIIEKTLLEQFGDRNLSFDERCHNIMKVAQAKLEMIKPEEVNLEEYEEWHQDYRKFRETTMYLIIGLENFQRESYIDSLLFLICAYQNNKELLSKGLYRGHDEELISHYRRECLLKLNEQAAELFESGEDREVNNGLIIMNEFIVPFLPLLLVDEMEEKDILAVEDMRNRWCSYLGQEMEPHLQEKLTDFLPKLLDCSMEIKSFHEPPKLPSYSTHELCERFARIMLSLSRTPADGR
How it was run: as §1

[5] = biological target: T4, USP28 (UniProt Q96RU2)
T4 sequence (whole entry): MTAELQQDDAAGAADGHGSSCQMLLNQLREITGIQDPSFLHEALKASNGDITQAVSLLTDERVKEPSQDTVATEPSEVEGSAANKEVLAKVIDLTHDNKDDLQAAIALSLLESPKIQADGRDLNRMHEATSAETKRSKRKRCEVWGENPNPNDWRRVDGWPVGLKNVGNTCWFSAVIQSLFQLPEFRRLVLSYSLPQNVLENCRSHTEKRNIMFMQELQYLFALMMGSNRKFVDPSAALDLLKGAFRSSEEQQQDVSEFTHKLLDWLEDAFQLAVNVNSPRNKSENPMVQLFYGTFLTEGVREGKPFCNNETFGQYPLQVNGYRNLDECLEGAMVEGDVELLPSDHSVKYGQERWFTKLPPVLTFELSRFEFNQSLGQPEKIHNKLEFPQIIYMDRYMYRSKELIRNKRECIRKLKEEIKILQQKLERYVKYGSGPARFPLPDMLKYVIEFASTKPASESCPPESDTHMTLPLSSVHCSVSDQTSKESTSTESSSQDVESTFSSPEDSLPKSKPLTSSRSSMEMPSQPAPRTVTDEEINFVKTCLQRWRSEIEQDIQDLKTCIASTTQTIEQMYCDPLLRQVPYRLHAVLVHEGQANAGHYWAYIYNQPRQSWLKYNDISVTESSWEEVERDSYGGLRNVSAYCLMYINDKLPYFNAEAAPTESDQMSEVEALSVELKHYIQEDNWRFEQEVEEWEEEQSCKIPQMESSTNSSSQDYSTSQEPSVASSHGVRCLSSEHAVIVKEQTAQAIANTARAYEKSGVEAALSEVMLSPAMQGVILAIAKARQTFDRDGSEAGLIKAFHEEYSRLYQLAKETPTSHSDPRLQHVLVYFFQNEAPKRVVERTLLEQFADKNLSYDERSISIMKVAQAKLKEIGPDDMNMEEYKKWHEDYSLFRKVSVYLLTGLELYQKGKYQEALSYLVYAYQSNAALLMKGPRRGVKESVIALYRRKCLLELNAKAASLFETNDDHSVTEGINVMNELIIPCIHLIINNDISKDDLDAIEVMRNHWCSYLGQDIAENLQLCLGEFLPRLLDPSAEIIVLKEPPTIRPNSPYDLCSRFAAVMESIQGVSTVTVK
How it was run: as §1

Measured: log2 ratio of Biotin-Ahx-Ub-VS probe labelling

COc1ccccc1C(C)NC(=O)CCl (stereo not given)
inactive: [1] -0.243 | [2] -0.46 | [3] -0.363 | [4] -0.536 | [5] -0.666
